Among all 5,500 compounds or so, about 2,000 (36%) were called active. Another 18% or so got no clear call; they are omitted. Rule as the data show it: active = normalized growth mostly below about 0.91 (no sharp cut-off); inconclusive = no clear call, values can overlap the other calls; inactive = mostly above about 0.92. The list shows a part of the results.
Assay: chemical genetic growth profiling, strain panel (AID 1159580);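 also: tested at 20 µM; growth read once vehicle control cultures reached saturation at 30 °C; 1 = growth at the plate median or of vehicle wells; lower values mean less growth of the strain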
Conditions: growth OD

Measured: normalized growth

Cc1c(N(C)CS(=O)(=O)O)c(=O)n(-c2ccccc2)n1C
inactive: S. cerevisiae deletion strains, locus YJR075W, strain HOC1, stronger effect = lower value 1 | S. cerevisiae deletion strains, locus YKL009W, strain mrt4, stronger effect = lower value 1.03 | S. cerevisiae deletion strains, locus YKL068W, stronger effect = lower value 0.998 | S. cerevisiae deletion strains, locus YKL085W, strain MDH1 (second series), stronger effect = lower value 0.99 | S. cerevisiae deletion strains, locus YKL085W, strain MDH1, stronger effect = lower value 0.99 | S. cerevisiae deletion strains, locus YKL160W, strain elf1, stronger effect = lower value 1.02 | S. cerevisiae deletion strains, locus YKL190W, strain CNB1, stronger effect = lower value 1.01 | S. cerevisiae deletion strains, locus YKR001C, strain vps1, stronger effect = lower value 1.01 | S. cerevisiae deletion strains, locus YKR026C, strain gcn3, stronger effect = lower value 1.01 | S. cerevisiae deletion strains, locus YKR091W, strain srl3, stronger effect = lower value 1.01 | S. cerevisiae deletion strains, locus YLL001W, strain dnm1, stronger effect = lower value 1.01 | S. cerevisiae deletion strains, locus YLL026W, stronger effect = lower value 1.01 | S. cerevisiae deletion strains, locus YLL041C, strain sdh2, stronger effect = lower value 1 | S. cerevisiae deletion strains, locus YLR027C, strain aat2, stronger effect = lower value 1.01 | S. cerevisiae deletion strains, locus YLR039C, strain RIC1, stronger effect = lower value 0.92 | S. cerevisiae deletion strains, locus YLR058C, strain SHM2, stronger effect = lower value 0.987 | S. cerevisiae deletion strains, locus YLR102C, strain apc9, stronger effect = lower value 0.984 | S. cerevisiae deletion strains, locus YLR113W, strain HOG1, stronger effect = lower value 0.996 | S. cerevisiae deletion strains, locus YLR221C, strain rsa3, stronger effect = lower value 1.01 | S. cerevisiae deletion strains, locus YLR258W, strain gsy2, stronger effect = lower value 1.01 | S. cerevisiae deletion strains, locus YLR262C, strain YPT6 (second series), stronger effect = lower value 0.999 | S. cerevisiae deletion strains, locus YLR262C, strain YPT6, stronger effect = lower value 0.962 | S. cerevisiae deletion strains, locus YLR268W, strain sec22, stronger effect = lower value 0.992 | S. cerevisiae deletion strains, locus YLR320W, strain mms22, stronger effect = lower value 1.03 | S. cerevisiae deletion strains, locus YLR330W, strain CHS5, stronger effect = lower value 0.993 | S. cerevisiae deletion strains, locus YLR342W, strain FKS1 (second series), stronger effect = lower value 0.961 | S. cerevisiae deletion strains, locus YLR342W, strain FKS1, stronger effect = lower value 1.02 | S. cerevisiae deletion strains, locus YLR357W, strain rsc2, stronger effect = lower value 1.03 | S. cerevisiae deletion strains, locus YLR370C, strain arc18, stronger effect = lower value 1 | S. cerevisiae deletion strains, locus YLR371W, strain rom2, stronger effect = lower value 0.977 | S. cerevisiae deletion strains, locus YLR384C, strain iki3, stronger effect = lower value 1.01 | S. cerevisiae deletion strains, locus YLR418C, strain cdc73, stronger effect = lower value 0.948 | S. cerevisiae deletion strains, locus YML016C, strain PPZ1, stronger effect = lower value 0.99 | S. cerevisiae deletion strains, locus YML032C, strain rad52, stronger effect = lower value 0.999 | S. cerevisiae deletion strains, locus YML120C, strain ndi1, stronger effect = lower value 1.01 | S. cerevisiae deletion strains, locus YML124C, strain tub3, stronger effect = lower value 0.988 | S. cerevisiae deletion strains, locus YMR058W, strain fet3, stronger effect = lower value 1.01 | S. cerevisiae deletion strains, locus YMR078C, strain ctf18, stronger effect = lower value 0.978 | S. cerevisiae deletion strains, locus YMR125W, strain sto1, stronger effect = lower value 1.02 | S. cerevisiae deletion strains, locus YMR129W, stronger effect = lower value 1 | S. cerevisiae deletion strains, locus YMR205C, strain PFK2, stronger effect = lower value 1.02 | S. cerevisiae deletion strains, locus YMR223W, strain ubp8, stronger effect = lower value 0.962 | S. cerevisiae deletion strains, locus YMR231W, strain pep5, stronger effect = lower value 1.02 | S. cerevisiae deletion strains, locus YMR263W, strain SAP30, stronger effect = lower value 1.01 | S. cerevisiae deletion strains, locus YMR307W, strain GAS1, stronger effect = lower value 0.906 | S. cerevisiae deletion strains, locus YNL067W, strain RPL9B, stronger effect = lower value 1.01 | S. cerevisiae deletion strains, locus YNL071W, strain lat1, stronger effect = lower value 1.02 | S. cerevisiae deletion strains, locus YNL183C, strain NPR1, stronger effect = lower value 0.924 | S. cerevisiae deletion strains, locus YNL209W, strain ssb2, stronger effect = lower value 1.02 | S. cerevisiae deletion strains, locus YNL233W, strain BNI4, stronger effect = lower value 1 | S. cerevisiae deletion strains, locus YNL248C, strain rpa49, stronger effect = lower value 1.02 | S. cerevisiae deletion strains, locus YNL250W, strain rad50, stronger effect = lower value 0.969 | S. cerevisiae deletion strains, locus YNL271C, strain bni1, stronger effect = lower value 0.992 | S. cerevisiae deletion strains, locus YNL298W, strain CLA4, stronger effect = lower value 0.993 | S. cerevisiae deletion strains, locus YNL307C, strain MCK1, stronger effect = lower value 0.987 | S. cerevisiae deletion strains, locus YNL322C, strain KRE1 (second series), stronger effect = lower value 1.01 | S. cerevisiae deletion strains, locus YNL322C, strain KRE1, stronger effect = lower value 0.998 | S. cerevisiae deletion strains, locus YNR049C, strain mso1, stronger effect = lower value 1 | S. cerevisiae deletion strains, locus YNR052C, strain pop2, stronger effect = lower value 0.985 | S. cerevisiae deletion strains, locus YOL006C, strain TOP1, stronger effect = lower value 1.14 | S. cerevisiae deletion strains, locus YOL012C, strain htz1 0.803 | S. cerevisiae deletion strains, locus YOL147C, strain pex11, stronger effect = lower value 0.985 | S. cerevisiae deletion strains, locus YOR001W, strain rrp6, stronger effect = lower value 1.01 | S. cerevisiae deletion strains, locus YOR061W, strain CKA2, stronger effect = lower value 0.989 | S. cerevisiae deletion strains, locus YOR069W, strain VPS5, stronger effect = lower value 0.984 | S. cerevisiae deletion strains, locus YOR070C, strain gyp1, stronger effect = lower value 1.01 | S. cerevisiae deletion strains, locus YOR080W, strain dia2, stronger effect = lower value 1.01 | S. cerevisiae deletion strains, locus YOR083W, strain WHI5, stronger effect = lower value 1.02 | S. cerevisiae deletion strains, locus YOR106W, strain vam3, stronger effect = lower value 1.03 | S. cerevisiae deletion strains, locus YOR136W, strain idh2, stronger effect = lower value 0.986 | S. cerevisiae deletion strains, locus YOR144C, strain elg1, stronger effect = lower value 0.989 | S. cerevisiae deletion strains, locus YOR184W, strain ser1, stronger effect = lower value 1.03 | S. cerevisiae deletion strains, locus YOR231W, strain MKK1, stronger effect = lower value 0.996 | S. cerevisiae deletion strains, locus YOR265W, strain rbl2, stronger effect = lower value 1.01 | S. cerevisiae deletion strains, locus YOR270C, strain vph1, stronger effect = lower value 1.05 | S. cerevisiae deletion strains, locus YOR290C, strain snf2, stronger effect = lower value 1.01 | S. cerevisiae deletion strains, locus YOR316C, strain cot1, stronger effect = lower value 0.981 | S. cerevisiae deletion strains, locus YPL051W, strain arl3, stronger effect = lower value 1.01 | S. cerevisiae deletion strains, locus YPL055C, strain LGE1, stronger effect = lower value 1.05 | S. cerevisiae deletion strains, locus YPL078C, strain atp4, stronger effect = lower value 1.02 | S. cerevisiae deletion strains, locus YPL106C, strain sse1, stronger effect = lower value 1.02 | S. cerevisiae deletion strains, locus YPL240C, strain hsp82, stronger effect = lower value 1.01 | S. cerevisiae deletion strains, locus YPL256C, strain CLN2, stronger effect = lower value 1.01 | S. cerevisiae deletion strains, locus YPR119W, strain clb2, stronger effect = lower value 0.986 | S. cerevisiae deletion strains, locus YPR141C, strain kar3, stronger effect = lower value 0.981 | S. cerevisiae deletion strains, locus YPR163C, strain tif3, stronger effect = lower value 1.01 | S. cerevisiae deletion strains, locus YPR167C, strain met16, stronger effect = lower value 0.977 | S. cerevisiae deletion strains, strain wtn01, stronger effect = lower value 0.986 | S. cerevisiae strains, strain wild type, stronger effect = lower value 0.995
